This note sets out measurements from PubChem BioAssay (NCATS).

SMILES strings stand for the structures. Values joined by “and” are separate entries in the source; they are usually repeats but may differ in a detail not shown here. Equal entries are not always repeated. Inconclusive results are not listed. Where a structure was tested more than once in an assay, its records may differ in their call. Active and inactive are the calls of the source. The call rests on the fitted dose curve; in most records, active means well fitted curve in the direction sought with a large enough effect; inconclusive means small, poorly fitted or top-dose-only effect, or another doubt; inactive means no such curve, though single readings can be large; an effect the other way counts as inactive or inconclusive.

Test [1] has as its target Cytochrome P450 3A7 (Homo sapiens) (UniProt P24462). Put plainly: Cytochrome P450 family 3 subfamily A member 7 (CYP3A7) small molecule antagonists: luciferase biochemical qHTS assay (AID 1963596). Further: on the % scale 0 is the no-effect control and ±100 the full control effect; nearly all actives have a fitted effect of over 40% in size. In a few lines: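 P450-Glo luminescent assay: CYP3A7 enzyme converts a proluciferin substrate to luciferin, detected by luciferase reagent; light proportional to activity. Compounds in DMSO preincubated 10 min with enzyme-substrate mix at room temperature, then NADPH regeneration added for 1 h.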
(In qHTS, concentration-response curves come from the screen itself.)

A short description of test [2]: Viability qHTS for spleen associated tyrosine kinase inhibitor (SYKi) naive MV4-11 cells (AID 1963823). Further: nearly all actives have a fitted effect of over 40% in size. Further: potency means the concentration at half of the fitted maximal effect. In a few lines:
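Cells: MV4-11, SYK inhibitor naive, 500 per well. Treatment: library compounds, 72 hr, 37 C, 5% CO2. Read-out: CellTiter-Glo luminescence after 10 min RT.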

A short description of test [3]: Viability qHTS for spleen associated tyrosine kinase inhibitor (SYKi) drug resistant MV4-11 cells (AID 1963824). Further: nearly all actives have a fitted effect of over 35% in size. Further: potency means the concentration at half of the fitted maximal effect. Summed up: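 CellTiter-Glo luminescence, read 10 min after reagent addition, reports viability after a 72 hr compound exposure. Cells are an MV4-11 line made resistant to SYK inhibition, seeded at 500 per well onto compound-containing plates.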
Test [4] can be described thus: Quantitative highthroughput screen to assess conditional lethalithy of NOMO1 cells grown in RPMI1640 with untreated serum (RPMI+s) (AID 1963876). Further: nearly all actives have a fitted effect of over 35% in size. Further: potency means the concentration at half of the fitted maximal effect.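 On Viability: 100% = DMSO wells and 0% = empty wells without cells.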 In a few lines: (§1)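 Each medium arm—HPLM with 10% dialyzed FBS, or RPMI1640 with 5 mM glucose and 10% untreated or dialyzed FBS—was screened against an 11-point, 3-fold compound titration for 48 h at 37 °C, with CellTiter-Glo luminescence as endpoint.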

A short description of test [5]: Quantitative highthroughput screen to assess conditional lethalithy of NOMO1 cells grown in RPMI1640 with dialyzed fetal bovine serum (RPMI+ds) (AID 1963877). Further: nearly all actives have a fitted effect of over 30% in size. Further: potency means the concentration at half of the fitted maximal effect.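 On Viability: series mostly up to about 46 µM; 100% = DMSO control wells and 0% = empty wells.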 In a few lines: as §1
Test [6] in a line: Cellular viability qHTS for adrenocortical cancer (ACC) cell line SW-13 (AID 1963989). Further: nearly all actives have a fitted effect of over 65% in size. Further: potency means the concentration at half of the fitted maximal effect.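 On activity (max response): cells grown in serum-free medium with ITS supplement; on the % scale 0 is the no-effect control and ±100 the full control effect.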 Conditions: SW-13 ACC cells viability, CellTiter-Glo, 48 h; activity (max response): stronger effect = lower value. Summed up:
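Luminescent ATP read-out (CellTiter-Glo, 20 min at room temperature) measured metabolically competent SW-13 cells after 48 h compound treatment. Final concentrations spanned up to 46 uM; bortezomib served as positive control.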

Test [7] is described as follows: Cellular viability qHTS for adrenocortical cancer (ACC) cell line NCI-H295R (AID 1963990). Further: nearly all actives have a fitted effect of over 60% in size. Further: potency means the concentration at half of the fitted maximal effect. Summed up: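 IC50 and maximal efficacy derive from four-parameter logistic modelling of titration curves, with reads scaled between DMSO-only wells (0%) and doxorubicin hydrochloride (100% inhibition). Compounds spanned up to 46 uM over 48 h.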
A short description of test [8]: Quantitative highthroughput screen to assess conditional lethalithy of NOMO1 cells grown in Human Plasma-Like Medium with dialyzed fetal bovine serum (HPLM+ds) (AID 1963878). Further: nearly all actives have a fitted effect of over 35% in size. Further: potency means the concentration at half of the fitted maximal effect.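 On Viability: 100% = DMSO wells and 0% = empty wells on each plate.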 In a few lines:
as §1

Test [9] can be described thus: Quantitative highthroughput screen to assess conditional lethalithy of P12 Ichikawa cells grown in RPMI1640 with dialyzed fetal bovine serum (RPMI+ds) (AID 1963880). Further: nearly all actives have a fitted effect of over 35% in size. Further: potency means the concentration at half of the fitted maximal effect.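 On Viability: 100% = DMSO wells and 0% = empty wells on each plate.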 Particulars: Potency: P12-Ichikawa viability. Summed up: as §1
A short description of test [10]: Quantitative highthroughput screen to assess conditional lethalithy of SEM cells grown in Human Plasma-Like Medium with dialyzed fetal bovine serum (HPLM+ds) (AID 1963882). Further: nearly all actives have a fitted effect of over 35% in size. Further: potency means the concentration at half of the fitted maximal effect. On Viability: series mostly up to about 46 µM. Summed up:
as §1

The nature of test [11]: Quantitative highthroughput screen to assess conditional lethalithy of SEM cells grown in RPMI1640 with unreated serum (RPMI+s) (AID 1963883). Further: nearly all actives have a fitted effect of over 35% in size. Further: potency means the concentration at half of the fitted maximal effect.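 On Viability: 100% = DMSO wells and 0% = empty wells without cells.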 Summed up:
as §1

The nature of test [12]: Quantitative highthroughput screen to assess conditional lethalithy of P12 Ichikawa cells grown in Human Plasma-Like Medium with dialyzed fetal bovine serum (HPLM+ds) (AID 1963879). Further: nearly all actives have a fitted effect of over 35% in size. Further: potency means the concentration at half of the fitted maximal effect. On Viability: series mostly up to about 46 µM. Conditions: Potency: viability. In a few lines: as §1
Test [13] can be described thus: Quantitative highthroughput screen to assess conditional lethalithy of SEM cells grown in RPMI1640 with dialyzed fetal bovine serum (RPMI+ds) (AID 1963884). Further: nearly all actives have a fitted effect of over 35% in size. Further: potency means the concentration at half of the fitted maximal effect.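 On Viability: series mostly up to about 46 µM; 100% = DMSO control wells and 0% = empty wells without cells.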 Summed up: as §1
Test [14] can be described thus: Quantitative highthroughput screen to assess conditional lethalithy of P12 Ichikawa cells grown in RPMI1640 with untreated serum (RPMI+s) (AID 1963881). Further: nearly all actives have a fitted effect of over 35% in size. Further: potency means the concentration at half of the fitted maximal effect.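 On Viability: series mostly up to about 46 µM; 100% = DMSO wells and 0% = empty wells without cells.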 Particulars: Potency: viability. In a few lines:
as §1

Sequence of Cytochrome P450 3A7 (Homo sapiens) (P24462 whole entry, looked up): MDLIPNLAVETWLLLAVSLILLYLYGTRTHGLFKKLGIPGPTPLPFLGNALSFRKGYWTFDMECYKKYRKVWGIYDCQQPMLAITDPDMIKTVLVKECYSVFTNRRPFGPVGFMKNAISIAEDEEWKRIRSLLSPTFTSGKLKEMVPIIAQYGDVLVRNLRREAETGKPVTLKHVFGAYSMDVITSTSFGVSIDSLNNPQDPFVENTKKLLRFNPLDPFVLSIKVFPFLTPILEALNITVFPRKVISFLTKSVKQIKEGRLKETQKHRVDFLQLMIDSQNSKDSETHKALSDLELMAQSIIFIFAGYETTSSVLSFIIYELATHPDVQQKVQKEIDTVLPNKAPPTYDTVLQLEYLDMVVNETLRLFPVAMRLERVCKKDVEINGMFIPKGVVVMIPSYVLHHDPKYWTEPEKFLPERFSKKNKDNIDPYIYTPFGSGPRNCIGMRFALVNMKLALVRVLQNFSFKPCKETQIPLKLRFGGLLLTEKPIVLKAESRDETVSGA

With `CO[C@@H]1COCC[C@@H]1N[C@@H]1CC[C@@](C(=O)N2CCc3ncc(C(F)(F)F)cc3C2)(C(C)C)C1`, the Potency entry in test [1], in test [2], in test [3], in test [4], in test [5] and in test [7] was “inactive” each time. Also, the activity (max response) in test [6] is -5.19% (inactive).
Turning to `Fc1cc(-c2cccc3ncc(-c4cnn(C5CCNCC5)c4)nc23)cc(F)c1CN1CCOCC1`, the Potency result in test [1] is “inactive”. For the same molecule, the Potency was 259 nM (active) and 372 nM (active) in test [2]; 731 nM (active) and 833 nM (active) in test [3]; 3.32 µM (active) in test [8]; 16.6 µM (active) in test [9]; 4.69 µM (active) in test [10]; 2.64 µM (active) in [11]. The Potency in test [6] is 25.1 µM (active); in test [7], 6.31 µM (active).
As for `COc1c(O)cc2c(c1O)[C@@H]1O[C@H](CO)[C@@H](O)[C@H](O)[C@H]1OC2=O`, the Potency result in test [1], in [2] and in [3] was “inactive” each time. The Potency is 14.8 µM (active) in [8]; 16.6 µM (active) in test [12]; 20.9 µM (active) in test [10]; 10.5 µM (active) in test [11]; 18.7 µM (active) in [13].
With `O=C(NC(Cc1cc(=O)[nH]c2ccccc12)C(=O)O)c1ccc(Cl)cc1` (stereo not given), the Potency entry in test [1], in test [2], in [3], in test [5], in [8] and in [12] was “inactive” in each case. Moreover, the Potency entry in [9], in test [14], in test [10], in [11], in test [13] and in test [7] was “inactive” in each case. Besides, the activity (max response) in [6] is 7.09% (inactive) and -3.01% (inactive).
For the molecule `COc1cccc2c1CCCC2CCCN1CCN(C2CCCCC2)CC1` (stereo not given), in [1], the Potency entry is “inactive”. For the same molecule, the Potency in test [2] was 16.6 µM (active); in [3], 10.5 µM (active); in [4], 20.9 µM (active); in test [9] it was 18.7 µM (active); in test [6] it was 22.4 µM (active).
With `C[C@@H](N)c1ccc(C(=O)Nc2ccnc3[nH]ccc23)cc1`, the Potency result in [1] and in test [9] was “inactive” throughout. Besides, the Potency in [2] is 4.17 µM (active); in test [3] it was 10.3 µM (active); in test [5], 18.7 µM (active); in [6], 25.1 µM (active).
For `CCn1cc(C(=O)O)c(=O)c2cc(F)c(N3CCNCC3)cc21`, the Potency result in test [1], in [2], in test [3], in test [5] and in [7] was “inactive” in each case. Also, the Potency in test [14] is 3.32 µM (active). In addition, in test [6], the activity (max response) was -6.7% (inactive) and -21.8% (inactive).
`COC(=O)Nc1nc2ccc(C(=O)c3ccccc3)cc2[nH]1`: the Potency result in [1] is “inactive”. In addition, the Potency in test [2] was 0.332 µM (active); in [3] it was 596 nM (active) and 372 nM (active); in test [4] it was 3.32 µM (active); in [9], 1.87 µM (active); in [14], 0.332 µM (active); in [7], 103 nM (active) and 141 nM (active).
Take `COC(=O)Nc1nc2ccc(S(=O)c3ccccc3)cc2[nH]1` (stereo not given): the Potency entry in [1], in [4] and in test [9] was “inactive” in each case. In addition, the Potency in [2] was 16.6 µM (active) and 841 nM (active); in [3], 14.8 µM (active) and 668 nM (active); in test [6] it was 8.91 µM (active) and 259 nM (active); in [7] it was 4.47 µM (active) and 259 nM (active).
For the molecule `COc1cc2c(c(OC)c1OC)-c1ccc(OC)c(=O)cc1[C@@H](NC(C)=O)CC2`, the Potency entry in test [1], in [4], in test [11] and in test [13] was “inactive” in each case. For the same molecule, the Potency was 23.7 nM (active) and 18.6 nM (active) in test [2]; 16.8 nM (active) and 14.8 nM (active) in test [3]; 25.9 nM (active) and 35.5 nM (active) in test [6]; 92 nM (active) and 100 nM (active) in test [7].
For `CN(C)CCOC(c1ccccc1)c1ccccc1`, the Potency result in test [1], in test [2], in test [3], in test [8], in test [14] and in test [11] was “inactive” throughout. Besides, the Potency entry in test [13] and in [7] was “inactive” each time. Also, the activity (max response) in [6] is 0.185% (inactive) and 9.44% (inactive).
Take `O=C(Nc1cccnn1)N1CCC(=Cc2cccc(Oc3ccc(C(F)(F)F)cn3)c2)CC1`: the Potency entry in test [1], in test [4], in test [12], in test [9], in [14] and in test [10] was “inactive” in each case. Further, the Potency result in test [11] is “inactive”. Also, the Potency was 7.42 µM (active) in test [2]; 10.3 µM (active) and 6.61 µM (active) in test [3]; 15.8 µM (active) in test [7].
Regarding `Cc1cn([C@@H]2C[C@@H](O)[C@H](CO)O2)c(=O)[nH]c1=O`, the Potency result in test [1], in [2], in test [3], in test [4] and in test [7] was “inactive” throughout. Moreover, the Potency is 23.5 µM (active) in test [12], 23.5 µM (active) in test [9] and 26.4 µM (active) in test [14].
For the molecule `CNc1nc(Nc2cnn([C@H]3CCN(C4COC4)C[C@@H]3F)c2Cl)ncc1C(F)(F)F`, the Potency entry in [1] and in [7] was “inactive” in each case. The Potency in test [2] is 1.3 µM (active); in test [3], 1.86 µM (active); in test [4], 1.66 µM (active); in test [13] it was 2.34 µM (active). Moreover, the activity (max response) in test [6] is -2.31% (inactive).
In the case of `CC12CC3CC(C)(C1)CC(N)(C3)C2`, the Potency result in test [1], in test [2], in [10], in test [11], in test [13] and in [7] was “inactive” throughout. In addition, the Potency in [3] is 3.76 µM (active); in [5], 18.7 µM (active). In addition, the activity (max response) in test [6] is -3.68% (inactive).
As to `CN1C(C(=O)Nc2ccccn2)=C(O)c2sccc2S1(=O)=O`, the Potency entry in [1], in test [3], in [12], in test [9], in test [14] and in [10] was “inactive” in each case. The Potency entry in [11], in [13] and in test [7] was “inactive” in each case. Further, in test [2], the Potency was 750 nM (active) and inactive. Moreover, the activity (max response) in test [6] is 0.0862% (inactive) and -19.6% (inactive).
Regarding `Cc1cnc(Nc2ccc(N3CCN(C)CC3)cc2)nc1Nc1cccc(S(=O)(=O)NC(C)(C)C)c1`, the Potency entry in test [1] is “inactive”. In addition, the Potency was 0.103 µM (active) in test [2]; 0.206 µM (active) in test [3]; 13.2 µM (active) in [4]; 11.8 µM (active) in test [12]; 16.6 µM (active) in [9]; 7.43 µM (active) in test [14]. Besides, the Potency in [10] was 1.05 µM (active); in test [11], 0.935 µM (active); in test [6], 12.6 µM (active); in test [7] it was 10 µM (active).
Consider `CCN1CCCC1CNC(=O)c1cc(S(=O)(=O)CC)c(N)cc1OC` (stereo not given), for which the Potency entry in test [1], in test [2], in test [3], in test [5], in [12] and in test [9] was “inactive” throughout. Moreover, the Potency result in test [14], in [10], in test [11], in [13] and in test [7] was “inactive” throughout. In addition, the activity (max response) in test [6] was 7.57% (inactive) and -4.85% (inactive).
